Compounds without any hit were thinned out: in the full panel of roughly 83,000, 20% have a hit.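 How to read the values: 0–100, growth inhibition (40 = 60% inhibited); 0, no net growth; -100 to 0, cell death (-40 = 40% of starting cells died; -100 = all dead).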 Values without a mark were called inactive. Active and inactive are the calls of the source. Rule for the calls: active = growth percent below 10; inactive = the rest.

This test deals with PC-3 prostate. Briefly: NCI-60 one-dose screen, 48 h (100 = growth as untreated, 0 = no growth, -100 = all killed). The conditions noted are these: 10 µM unless noted.
With `COc1cc(-c2nc(C(=O)NCC(=O)NO)nn2-c2ccc(Cl)cc2)cc(OC)c1OC`, the growth is 87.9%.

With `O=c1ccccc(-c2ccc(Br)cc2)c1O`, the growth was 29.5%.

For `COc1ccc(-c2nnc(SCC(=O)c3ccc(Cl)cc3)o2)cc1`, the growth is 101%.

On to `O=C1/C(=C/c2ccccc2O)N=C2SCCCN12`, for which the growth is 88.2%.

For `CC(C)(CCCN=C(N)Nc1ccc(Cl)cc1)c1ccc(F)cc1`, the growth is 52.9%.

`CCCCC[C@H]1C/C=C2/C(=O)C=C[C@@H]2C/C=C\CCCC(=O)O1`: the growth was -38.4% (active).

Regarding `COc1ccc2c(c1)C(=O)/C(=C/c1ccccn1)CC2`, the growth is 87.6%.

In the case of `C=C1C(=O)O[C@H]2[C@H]1CC/C(COC(=O)NCCc1ccc(OC)c(OC)c1)=C\CC[C@@]1(C)O[C@@H]21`, the growth is 78.8%.

As to `COc1cc(-c2nn(-c3ccc(Br)cc3)cc2C(=O)O)ccc1O`, the growth is 97.2%.

With `CCCCCC(=O)Oc1ccc(/C(=C(\C)c2ccc(OC)cc2)c2ccc(OCCN3CCCCC3)cc2)cc1`, the growth is 51.1%.

With `CCOc1ccc(C(C)=O)cc1NC(=O)c1cccc(-c2nnn(CC)n2)c1`, the growth was 27.3%.

For the molecule `CC(=O)OC[C@H]1O[C@H](OC(C)=O)[C@H](NC(=O)/C=C/CCl)[C@@H](OC(C)=O)[C@@H]1OC(C)=O`, the growth was 70.4%.

As to `CCC#CC[C@H](O)C/C=C1/C(=O)C=C[C@@H]1C/C=C\CCCC(=O)OC`, the growth is 1.55% (active).

`CC/C=C\C[C@H](O)C/C=C1/C(=O)C=C[C@@]1(C)C/C=C\CCCC(=O)OC`: the growth was 96.1%.

On to `CC[N+](CC)=c1sc2c(s1)C(c1ccc(Cl)cc1)Oc1ccc(Cl)cc1-2` (centres undefined), for which the growth was 3.92% (active).

For `COc1cccc(-c2nc(SCC(=O)Nc3ccc(C(=O)/C=C/c4ccc(OC)c(OC)c4)cc3)[nH]c(=O)c2C#N)c1`, the growth is 100%.

Turning to `COc1ccc(CN2c3ccccc3Oc3ccccc32)cc1O`, the growth is 31.4%.

For the molecule `C=C1C(=O)O[C@H]2[C@H]1CC/C(C=Nc1ccc(C(F)(F)F)cc1N)=C\CC[C@@]1(C)O[C@@H]21`, the growth is 14.2%.

Turning to `COc1ccc2c(c1)C(=O)/C(=C/c1cccnc1)CC2`, the growth is 101%.

With `Clc1ccc2c(NCCCCNc3nc(N4CCOCC4)nc4ccccc34)ccnc2c1`, the growth was 38.9%.

On to `COc1ccccc1Nc1nc(-c2cc3cccc(C(F)(F)F)c3oc2=O)cs1`, for which the growth is 21.2%.

Turning to `O=c1oc2c(C(F)(F)F)cccc2cc1-c1csc(Nc2ccc(OCCF)cc2)n1`, the growth is 21%.

As to `COc1ccc(CN2c3ccccc3Sc3ccccc32)c(C(F)(F)F)c1`, the growth is 26.9%.

As for `COc1cc2c(cc1O)CC[C@@H]1[C@@H]2CC[C@]2(C)[C@@H](OCCN(C)C)CC[C@@H]12`, the growth was 45.4%.

As to `NC(=NCCCC1(c2ccccc2)CCCC1)Nc1ccc(Cl)cc1`, the growth is 43.3%.

Take `CCOc1ccc(-n2nc(C(=O)Nc3cc(OC)c(OC)c(OC)c3)nc2-c2cc(OC)c(OC)c(OC)c2)cc1`: the growth was 70.2%.

As for `COc1ccc(CN2c3ccccc3Sc3ccccc32)cc1O`, the growth is 26.1%.

Turning to `NCCNc1nc(Nc2ccc(-c3nc4ccccc4[nH]3)cc2)c2cn[nH]c2n1`, the growth is 74%.

With `COc1cccc2c1C(=O)c1c(O)c3c(c(O)c1C2=O)C[C@](O)(C(=O)CO)C[C@H]3O[C@@H]1C[C@@H](NC(=O)CCCCCN(C)C2(c3ccc(F)cc3)CC3CCC2C3)[C@H](O)[C@@H](C)O1` (some centres undefined), the growth was -82.7% (active).

The values are drawn from PubChem BioAssay (NCI).
